± gives the standard deviation.
test system: RAW-Dual (murine macrophage reporter line); assay: IRF reporter (Lucia luciferase) activity fold change vs agonist alone; higher = enhanced IRF activity; settings: modulator concentration 10 µM; agonist: LPS 0.1 ug/mL
Outline: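 Compound reached 10 μM final in each well by pin transfer, onto RAW-Dual murine macrophage reporter cells seeded at 50 000 per well in 384-well plates. After 1 hour at 37 °C, the cells were stimulated overnight with a PRR agonist. SEAP in the supernatant was read with QUANTI-Blue at 620 nm absorbance for NF-κB, and Lucia luciferase was read with QUANTI-Luc luminescence for IRF. Each signal was turned into fold change against the mean agonist-only control on the same plate, and two replicate plates were averaged with propagated errors.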

| SMILES | IRF reporter |
| --- | --- |
| CCc1c(C)nc(-n2nc(C)cc2NC(=O)CSCc2ccccc2)[nH]c1=O | 1.22 ± 0.078 |
| COC(=O)Nc1nc2cc(S(=O)c3ccccc3)ccc2[nH]1 (centres undefined) [Prestw-1459] | 0.825 ± 0.13 |
| Cc1[nH]c2ccccc2c1CCNCc1ccc(/C=C/C(=O)NO)cc1 | 0.355 ± 0.032 |
| O=C(CSc1nc(-c2ccccc2)c(-c2ccccc2)[nH]1)N1CCOCC1 | 1.28 ± 0.17 |
| O=[N+]([O-])c1ccc2nc(S)sc2c1 | 0.986 ± 0.12 |
| Cc1n[nH]c(C)c1CCC(=O)NC1CCC(F)(F)CC1 | 1.18 ± 0.094 |
| O=C(Nc1nc2ccc(Cl)cc2s1)c1ccc(Br)s1 | 1.06 ± 0.054 |
| CC1(C)[C@H](C(=O)O)N2C(=O)C[C@H]2S1(=O)=O | 0.931 ± 0.038 |
| NCC(=O)O | 1.02 ± 0.12 |
| Br.C=CCn1c(=N)n(CC(=O)c2cccc([N+](=O)[O-])c2)c2ccccc21 | 1.16 ± 0.099 |
| Cc1cc(OC2CCN(C(=O)c3csc(C)n3)CC2)nc(C)n1 | 1.23 ± 0.12 |
| Ic1ccc(N=Cc2ccc(C=Nc3ccc(I)cc3)cc2)cc1 | 1.24 ± 0.19 |
| O=Cc1ccc(OC(=O)c2cccc(C(=O)Oc3ccc(C=O)cc3)c2)cc1 | 1.52 ± 0.088 |
| COc1ccc(-c2[nH]c(-c3ccccc3)nc2SCC(=O)NC2CCCC2)cc1 | 1.09 ± 0.095 |
| CCN(C=Nc1sc2c(c1C#N)CC(C)(C)NC2(C)C)CC | 1.24 ± 0.071 |
| CCOC(=O)N1CCC(=C2c3ccc(Cl)cc3CCc3cccnc32)CC1 | 1.06 ± 0.097 |
| Cc1cc(OCC(=O)Nc2ccccc2-c2ccccc2)ccc1Br | 1.47 ± 0.087 |
| NC(CO)(CO)CO.O=C(c1ccccc1)c1ccc2n1CCC2C(=O)O (centres undefined) | 1.07 ± 0.2 |
| O=C(Nc1cc(C(F)(F)F)cc(C(F)(F)F)c1)c1cc2ccccc2o1 | 1.32 ± 0.25 |
| CC(=O)Nc1ccc(S(=O)(=O)N2CCCc3ccccc32)cc1 | 1.27 ± 0.24 |

| SMILES | IRF reporter |
| --- | --- |
| CN(C)CCCN1c2ccccc2CCc2ccc(Cl)cc21.Cl | 1.18 ± 0.53 |
| CCCCOc1ccc(C(=O)Nc2cc(-c3nc4ccccc4o3)ccc2OC)cc1 | 1.06 ± 0.049 |
| CCOC(=O)c1c(N)sc(C(=O)N2CCCC(C(N)=O)C2)c1C (centres undefined) | 2.11 ± 0.89 |
| Cn1nc(CNC(=O)c2cccc3ccccc23)cc1C1CC1 | 1.06 ± 0.059 |
| CCOc1ccc(CN(CCc2ccc3c(c2)OCO3)Cc2cccc3ccccc23)cc1 | 0.908 ± 0.045 |
| Cc1cnc(C(=O)O)c[n+]1[O-] | 0.966 ± 0.048 |
| O=S(=O)(c1ccc(F)cc1)N1CCC(c2nc3ccccc3[nH]2)CC1 | 1.01 ± 0.093 |
| O=C(Cn1cnc(-c2ccc(Cl)cc2)cc1=O)N1CCOCC1 | 1.09 ± 0.17 |
| O=C(C=Cc1ccc(O)cc1)c1ccc(O)cc1O | 0.966 ± 0.1 |
| Cc1cc(OC2CCN(S(=O)(=O)CCc3ccccc3)C2)cc(=O)n1C (centres undefined) | 0.785 ± 0.19 |
| CCCC(=O)Nc1ccc(N2CCCCC2)cc1 | 1.48 ± 0.1 |
| CN(C)CCOC(c1ccc(Cl)cc1)c1ccccn1.O=C(O)/C=C\C(=O)O (centres undefined) | 1.36 ± 0.27 |
| CS(=O)(=O)Nc1cccc(F)c1 | 1.07 ± 0.14 |
| CCOc1ccc(N=Cc2c(Nc3ccc(OCC)cc3)nc3ccccn3c2=O)cc1 | 1.23 ± 0.14 |
| Cc1cnc2c(c1SCC(=O)N1CCc3ccccc31)c(=O)n(C)c(=O)n2C | 1.17 ± 0.15 |
| CCOC(=O)c1ccc(N2C(=O)CC(N3CCN(c4ccc([N+](=O)[O-])cc4)CC3)C2=O)cc1 (centres undefined) | 1.64 ± 0.13 |
| CS(=O)(=O)C1CC2CCC(C1)N2C(=O)c1cccc(Oc2ccc(F)cc2)c1 (centres undefined) | 1.2 ± 0.085 |
| Cn1ccc(C(=O)Nc2nc(C(C)(C)C)cs2)n1 | 1.31 ± 0.18 |
| NC(=S)c1cc2ccc(O)cc2oc1=O | 0.979 ± 0.12 |
